# PPARg SRC-2 ag = PPARgamma-driven SRC-2 recruitment agonism | AID 1032 | PPARgamma LBD-SRC-2 recruitment, biochemical | 0.34% of 200,000 active | P37231 | activation, % at 8 µM;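 also: 0% = vehicle and 100% = reference agonist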
# PPARg SRC-1 ag = promotes SRC-1 coactivator recruitment by human PPARgamma; PPARgamma-SRC-1 coactivator recruitment biochemical assay; activation, % at 8 µM; 0.41% of 200,000 active; in the data active = activation above about 19%;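 also: 0% = DMSO and 100% = reference agonist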
# PPARg SRC3 recr = promotes SRC-3 coactivator recruitment by human PPARgamma; 0.26% of 200,000 active; activation, % at 8 µM; biochemical PPARgamma/SRC-3 coactivator recruitment assay; P37231; AID 731; in the data active = activation above about 23%;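 also: 0% = DMSO and 100% = reference agonist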
# SRC1 TRFRET art = counter-screen for PPARgamma SRC-1 recruitment agonists: TR-FRET artefact. TR-FRET detection artefact counter-screen, emission ratio; active compounds read high. TR-FRET ratio at 8 µM. 0.34% of 99,000 active. AID 1051; in the data active = TR-FRET ratio above about 2300
# SRC3 TRFRET art = flags TR-FRET format artefacts in PPARgamma SRC-3 recruitment agonist screen; TR-FRET artefact counter-screen, PPARgamma/SRC-3 format; active compounds read high; TR-FRET ratio at 8 µM; 0.39% of 99,000 active; in the data active = TR-FRET ratio above about 2000
# SRC2 TRFRET art = counter-screen for PPARgamma SRC-2 recruitment agonists: TR-FRET artefact; active compounds read high; TR-FRET ratio at 8 µM; 0.4% of 200,000 active; AID 1049; in the data active = TR-FRET ratio above about 2000
# PPARg SRC2 ag = confirmation of agonists of SRC-2 recruitment by human PPARgamma | shares compounds with PPARg SRC3 recr | biochemical SRC-2 recruitment by PPARgamma | activation, % at 8 µM | 52% of 790 active | AID 1297;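 also: 0% = vehicle alone and 100% = reference agonist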
# PPARg SRC1 conf = human PPARgamma SRC-1 recruitment agonism, confirmation; activation, % at 8 µM; PPARgamma–SRC-1 coactivator recruitment biochemical assay; shares compounds with PPARg SRC3 recr; 43% of 790 active; in the data active = activation above about 20%;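 also: 0% = vehicle wells and 100% = reference agonist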
# PPARg SRC3 conf = human PPARgamma SRC-3 recruitment agonism, confirmation; shares compounds with PPARg SRC3 recr; biochemical PPARgamma-SRC-3 coactivator recruitment, agonist mode; activation, % at 8 µM; 29% of 790 active; AID 1301; in the data active = activation above about 24%;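 also: 0% = vehicle wells and 100% = reference agonist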
# Numbers without * were called inactive; · = no result shown. This is a sample that favours compounds with a hit; in the whole collection about 0.9% have one here. Rule as the data show it, unless noted: active = activation above about 22%; inactive = the rest.
SMILES,PPARg SRC-2 ag,PPARg SRC-1 ag,PPARg SRC3 recr,SRC1 TRFRET art,SRC3 TRFRET art,SRC2 TRFRET art,PPARg SRC2 ag,PPARg SRC1 conf,PPARg SRC3 conf
CCn1c(=O)cc(SCC(=O)Nc2cc(OC)c(OC)c(OC)c2)c2ccccc21,55*,39*,42*,·,·,2483*,40*,25*,26*
CCO[C@H]1OC(C(=O)N2CCN(Cc3ccc4c(c3)OCO4)CC2)=C[C@@H](c2ccccc2)[C@@H]1CCCO,1,4,0,1658,1624,1574,·,·,·
CN(C)C(=O)C1CCC(=O)N1Cc1cccs1 (stereo unspecified),-7,-5,-5,1481,1473,1488,·,·,·
COCCNC(=O)CSc1cc(=O)n(C)c2cc(Cl)ccc12,28*,62*,40*,3701*,2886*,2945*,39*,26*,27*
O=C(c1cc2c(s1)-c1ccccc1OC2)N1CCN(c2ccccc2)CC1,21,19*,11,·,·,2061*,22,19,12
O=C(c1ccc(Nc2cccc(C(F)(F)F)c2)nc1)N1CCCC1,-5,0,7,·,·,1376,·,·,·
CN(C)c1ccc(C=Nc2ccc(N(C)C)cc2)cc1,95*,69*,104*,·,·,2825*,5,4,5
Cn1c(=O)cc(OCCCC(=O)N2CCCCC2)c2ccccc21,18,2,11,·,·,1780,·,·,·
CCn1c(=O)cc(SCC(=O)N2CCN(C3CCCCC3)CC2)c2ccccc21,35*,19*,37*,·,·,2255*,27*,17,18
COc1ccc(CCNC(=O)COC(=O)COc2ccc(C#N)cc2)cc1,-1,1,-3,1639,1623,1474,·,·,·
COc1cc([N+](=O)[O-])cc(/C=N/N(CCC#N)C(C)=O)c1O,6,4,3,1894,1675,1590,·,·,·
O=c1c2cn[nH]c2[nH]c(=S)n1-c1cccc2ccccc12,24*,17,17,2560*,2082*,2219*,24*,15,17
O=c1c2sccc2nc(SCc2cc(=O)n3cc(Br)ccc3n2)n1Cc1ccccn1,23*,23*,14,2338*,2195*,2046*,11,7,9
CCCC(=O)Nc1c2c(nc3ccccc13)N(c1ccccc1)CC2,61*,46*,46*,2803*,2855*,3204*,41*,25*,26*
COc1ccc2nc(SCc3cccnc3)c(C#N)cc2c1,9,83*,69*,·,·,1517,53*,42*,33*
O=C(COC(=O)CSCc1ccccc1)NCc1ccccc1,-3,-6,-3,1600,1456,1536,·,·,·
Cc1ccc2nc(SCC(=O)N3c4ccccc4CC3C)c(C)cc2c1 (stereo unspecified),7,-8,13,·,·,1722,·,·,·
CN1c2ccsc2/C(=N/NC(=O)c2c(F)cccc2F)CS1(=O)=O,13,7,0,·,·,1571,·,·,·
N#Cc1ccc(-c2ccccc2)nc1SCC(=O)c1cc2ccccc2oc1=O,5,64*,10,·,·,1700,·,·,·
CC1(C)CC(CCC(=O)NC(=S)Nc2ccccc2Cl)C(=O)O1 (stereo unspecified),7,4,3,1646,1470,1562,·,·,·
CCn1c(C)nc2cc(S(=O)(=O)N3CCCC3)ccc21,24*,1,-10,·,·,1843,-2,2,2
CCOc1ccc(CCNC(=O)CSc2cc(=O)n(C)c3ccccc23)cc1OCC,26*,26*,12,2625*,1967,2107*,31*,18,19
O=C(Nc1cccc(NC(=O)C2CCCO2)c1)c1ccco1 (stereo unspecified),-7,-3,-1,1550,1584,1656,·,·,·
COc1ccc(C(C(=O)NC(C)(C)C)N(C(=O)CNC(=O)c2cccs2)c2ccc(NC(C)=O)cc2)cc1OC (stereo unspecified),-6,-4,-2,1611,1503,1410,·,·,·
CC(C)COC(=O)C(C)Nc1n[nH]c(=S)[nH]c1=O (stereo unspecified),10,8,5,2031,1932,1786,·,·,·
SMILES,PPARg SRC-2 ag,PPARg SRC-1 ag,PPARg SRC3 recr,SRC1 TRFRET art,SRC3 TRFRET art,SRC2 TRFRET art,PPARg SRC2 ag,PPARg SRC1 conf,PPARg SRC3 conf
COC(=O)c1c(C)[nH]c(C(=O)C(C)Sc2nnc(-c3cc(OC)c(OC)c(OC)c3)o2)c1C (stereo unspecified),4,27*,13,·,·,1724,24*,25*,17
COc1ccc(CC(=O)NNC(=O)COc2ccc3ccccc3c2)cc1,214*,194*,142*,6123*,4430*,3867*,256*,196*,169*
CCN(CC)S(=O)(=O)c1ccc2oc(C(=O)Nc3ccc(OC)cc3OC)c(C)c2c1,13,19*,-10,·,·,1691,0,3,2
Cn1c(=O)cc(SCC(=O)NCc2ccco2)c2ccccc21,36*,28*,38*,·,·,2082*,33*,22*,21
Cc1cc(/C=C2\SC(N)=NC2=O)c(C)n1-c1ccc(F)cc1,3,-4,3,2039,1722,1726,·,·,·
COc1cc(NC(=O)c2cc3c(=O)n(C)c4ccccc4c3n2C)cc(OC)c1OC,11,22*,28*,·,·,1684,7,5,4
C=CCn1c(-c2cccc(Cl)c2)n[nH]c1=S,20,25*,28*,·,·,2008*,20,14,13
CN(C)c1ccc(N/C=C/C(=O)c2ccco2)cc1,24*,5,15,·,·,1727,10,9,7
O=C(Cn1nnc(-c2ccccc2F)n1)NCc1ccco1,-2,-8,2,1865,1448,1527,·,·,·
Cc1c(O)c2c3c(cccc3c1O)C(=O)N(c1ccccc1)C2=O,22*,24*,14,2683*,2155*,2078*,26*,16,19
O=C(CNC(=O)c1cccs1)OCC(=O)c1ccc2ccccc2c1,10,-5,3,·,·,1722,·,·,·
COCCN1C(=O)C(O)=C(C(=O)c2cccs2)C1c1ccccc1 (stereo unspecified),3,19*,14,·,·,1641,20,12,11
CC[n+]1ccccc1/C=C/c1ccc(N(C)C)cc1,6,-3,5,2025,1475,1570,·,·,·
CCOC(=O)c1sc(C)c2c1NC(C)(c1cccs1)NC2=O (stereo unspecified),11,13,26*,·,·,1681,16,12,11
Cc1cccc2cc(CN(Cc3ccc(F)cc3)Cc3nnnn3C3CCCC3)c(=O)[nH]c12,112*,10,62*,·,·,4917*,1,1,1
O=[N+]([O-])c1ccc2[nH]c(O)c(N=NC(=S)NCC3CCCO3)c2c1 (stereo unspecified),-4,3,-6,1664,1631,1299,·,·,·
CCCCNC(=S)Nc1ccc(-c2nc3ccc(C)cc3s2)cc1,15,3,2,1999,1753,1744,·,·,·

# Screens as filed in PubChem.
